Consider 3 molecules from the supplement of paper PMC7724964.

First the molecules themselves.
T1: ARID4A 568-634 Tudor-knot (domain begin residue: 568, domain end residue: 634), P29374
T1 chain: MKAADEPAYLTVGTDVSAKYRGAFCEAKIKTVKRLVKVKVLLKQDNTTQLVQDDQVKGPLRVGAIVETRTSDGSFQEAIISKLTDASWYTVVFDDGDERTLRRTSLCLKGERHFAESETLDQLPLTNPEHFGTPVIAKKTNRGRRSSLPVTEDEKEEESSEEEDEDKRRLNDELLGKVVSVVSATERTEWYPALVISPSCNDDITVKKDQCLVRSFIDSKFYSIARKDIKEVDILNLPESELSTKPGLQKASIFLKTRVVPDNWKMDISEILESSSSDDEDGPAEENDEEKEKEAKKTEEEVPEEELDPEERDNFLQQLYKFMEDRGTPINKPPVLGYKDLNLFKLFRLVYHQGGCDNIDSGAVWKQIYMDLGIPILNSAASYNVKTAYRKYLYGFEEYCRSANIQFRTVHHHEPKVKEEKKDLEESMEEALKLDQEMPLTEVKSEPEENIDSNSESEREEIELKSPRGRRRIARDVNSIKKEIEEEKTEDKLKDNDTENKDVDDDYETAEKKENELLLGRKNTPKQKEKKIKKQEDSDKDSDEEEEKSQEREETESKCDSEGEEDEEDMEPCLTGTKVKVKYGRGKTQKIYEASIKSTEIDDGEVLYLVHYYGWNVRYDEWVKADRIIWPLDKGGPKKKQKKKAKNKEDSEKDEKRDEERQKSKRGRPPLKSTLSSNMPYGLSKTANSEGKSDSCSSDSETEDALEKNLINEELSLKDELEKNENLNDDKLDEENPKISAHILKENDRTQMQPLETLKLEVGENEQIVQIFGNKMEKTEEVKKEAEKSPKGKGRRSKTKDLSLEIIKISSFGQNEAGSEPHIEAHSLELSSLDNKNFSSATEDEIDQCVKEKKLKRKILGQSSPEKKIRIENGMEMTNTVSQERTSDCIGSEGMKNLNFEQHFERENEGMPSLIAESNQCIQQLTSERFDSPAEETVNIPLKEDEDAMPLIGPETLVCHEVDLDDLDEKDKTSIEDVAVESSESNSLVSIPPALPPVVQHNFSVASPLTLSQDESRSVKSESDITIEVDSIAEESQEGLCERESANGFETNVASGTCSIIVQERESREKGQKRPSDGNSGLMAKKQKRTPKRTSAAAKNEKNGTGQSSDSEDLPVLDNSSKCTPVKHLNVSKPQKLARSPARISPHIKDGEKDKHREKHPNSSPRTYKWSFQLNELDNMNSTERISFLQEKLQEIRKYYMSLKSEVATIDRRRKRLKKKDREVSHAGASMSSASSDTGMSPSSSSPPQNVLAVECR

T2: SND1 650-910 TUDOR+SNase (domain begin residue: 650, domain end residue: 910), Q7KZF4
T2 chain: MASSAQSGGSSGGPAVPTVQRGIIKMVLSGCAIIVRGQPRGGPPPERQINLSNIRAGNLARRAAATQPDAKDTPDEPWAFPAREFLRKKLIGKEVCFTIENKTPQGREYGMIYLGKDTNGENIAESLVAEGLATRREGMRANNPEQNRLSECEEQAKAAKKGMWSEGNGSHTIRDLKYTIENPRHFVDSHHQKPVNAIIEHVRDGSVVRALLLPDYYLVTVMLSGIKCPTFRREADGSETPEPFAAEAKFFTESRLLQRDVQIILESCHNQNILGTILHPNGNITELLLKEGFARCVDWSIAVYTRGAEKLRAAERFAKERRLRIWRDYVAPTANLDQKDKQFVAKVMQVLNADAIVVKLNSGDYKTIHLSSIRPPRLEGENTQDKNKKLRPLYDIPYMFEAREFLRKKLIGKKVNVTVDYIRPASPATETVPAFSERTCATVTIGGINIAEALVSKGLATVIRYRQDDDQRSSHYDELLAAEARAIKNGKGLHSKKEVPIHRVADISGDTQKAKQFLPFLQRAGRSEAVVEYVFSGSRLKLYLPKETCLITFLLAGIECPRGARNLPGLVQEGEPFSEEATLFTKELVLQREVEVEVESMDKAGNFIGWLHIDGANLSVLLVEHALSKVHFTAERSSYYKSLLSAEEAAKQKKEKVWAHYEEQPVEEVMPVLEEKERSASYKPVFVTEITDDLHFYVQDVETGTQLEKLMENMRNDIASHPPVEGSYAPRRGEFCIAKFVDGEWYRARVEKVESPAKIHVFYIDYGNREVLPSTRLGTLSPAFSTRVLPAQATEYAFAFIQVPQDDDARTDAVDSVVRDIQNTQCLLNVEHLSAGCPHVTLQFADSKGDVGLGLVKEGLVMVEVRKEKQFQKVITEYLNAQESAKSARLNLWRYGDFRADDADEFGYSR

T3: BTN1A1 285-479 SPRY (domain begin residue: 285, domain end residue: 479), Q13410
T3 chain: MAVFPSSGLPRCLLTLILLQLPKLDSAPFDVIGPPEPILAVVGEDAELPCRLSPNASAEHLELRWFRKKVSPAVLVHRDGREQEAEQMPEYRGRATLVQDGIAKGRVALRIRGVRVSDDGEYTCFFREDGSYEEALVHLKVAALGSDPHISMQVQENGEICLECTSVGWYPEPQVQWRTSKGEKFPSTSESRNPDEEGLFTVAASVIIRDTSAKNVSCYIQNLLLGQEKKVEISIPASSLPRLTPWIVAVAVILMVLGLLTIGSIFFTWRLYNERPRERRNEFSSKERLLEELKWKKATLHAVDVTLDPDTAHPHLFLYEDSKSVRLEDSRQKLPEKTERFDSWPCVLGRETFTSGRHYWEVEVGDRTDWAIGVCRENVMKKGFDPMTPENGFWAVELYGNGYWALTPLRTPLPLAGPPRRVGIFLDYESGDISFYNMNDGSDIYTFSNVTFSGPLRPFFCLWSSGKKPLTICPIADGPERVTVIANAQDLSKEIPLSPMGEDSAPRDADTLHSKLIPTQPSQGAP

T4: LBR 1-67 LBR_tudor (domain begin residue: 1, domain end residue: 67), Q14739
T4 chain: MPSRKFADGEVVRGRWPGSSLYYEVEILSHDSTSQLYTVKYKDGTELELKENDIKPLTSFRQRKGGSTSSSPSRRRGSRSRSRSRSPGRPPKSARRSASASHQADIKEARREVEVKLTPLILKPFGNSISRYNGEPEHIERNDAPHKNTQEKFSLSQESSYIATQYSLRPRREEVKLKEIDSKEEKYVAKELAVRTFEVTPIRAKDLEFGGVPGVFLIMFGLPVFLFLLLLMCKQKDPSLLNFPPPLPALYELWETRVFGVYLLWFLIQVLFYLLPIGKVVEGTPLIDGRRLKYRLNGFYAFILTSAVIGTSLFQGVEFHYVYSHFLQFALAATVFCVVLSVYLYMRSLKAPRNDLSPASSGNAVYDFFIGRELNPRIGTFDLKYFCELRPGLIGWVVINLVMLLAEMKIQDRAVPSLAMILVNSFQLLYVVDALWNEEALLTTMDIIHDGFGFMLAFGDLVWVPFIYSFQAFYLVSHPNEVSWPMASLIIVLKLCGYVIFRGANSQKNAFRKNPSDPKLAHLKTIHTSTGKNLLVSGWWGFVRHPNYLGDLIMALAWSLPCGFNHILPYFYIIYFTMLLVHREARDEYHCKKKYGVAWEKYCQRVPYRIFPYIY

T5: TDRD1 261-449 TUDOR (domain begin residue: 261, domain end residue: 449), Q9BXT4
T5 chain: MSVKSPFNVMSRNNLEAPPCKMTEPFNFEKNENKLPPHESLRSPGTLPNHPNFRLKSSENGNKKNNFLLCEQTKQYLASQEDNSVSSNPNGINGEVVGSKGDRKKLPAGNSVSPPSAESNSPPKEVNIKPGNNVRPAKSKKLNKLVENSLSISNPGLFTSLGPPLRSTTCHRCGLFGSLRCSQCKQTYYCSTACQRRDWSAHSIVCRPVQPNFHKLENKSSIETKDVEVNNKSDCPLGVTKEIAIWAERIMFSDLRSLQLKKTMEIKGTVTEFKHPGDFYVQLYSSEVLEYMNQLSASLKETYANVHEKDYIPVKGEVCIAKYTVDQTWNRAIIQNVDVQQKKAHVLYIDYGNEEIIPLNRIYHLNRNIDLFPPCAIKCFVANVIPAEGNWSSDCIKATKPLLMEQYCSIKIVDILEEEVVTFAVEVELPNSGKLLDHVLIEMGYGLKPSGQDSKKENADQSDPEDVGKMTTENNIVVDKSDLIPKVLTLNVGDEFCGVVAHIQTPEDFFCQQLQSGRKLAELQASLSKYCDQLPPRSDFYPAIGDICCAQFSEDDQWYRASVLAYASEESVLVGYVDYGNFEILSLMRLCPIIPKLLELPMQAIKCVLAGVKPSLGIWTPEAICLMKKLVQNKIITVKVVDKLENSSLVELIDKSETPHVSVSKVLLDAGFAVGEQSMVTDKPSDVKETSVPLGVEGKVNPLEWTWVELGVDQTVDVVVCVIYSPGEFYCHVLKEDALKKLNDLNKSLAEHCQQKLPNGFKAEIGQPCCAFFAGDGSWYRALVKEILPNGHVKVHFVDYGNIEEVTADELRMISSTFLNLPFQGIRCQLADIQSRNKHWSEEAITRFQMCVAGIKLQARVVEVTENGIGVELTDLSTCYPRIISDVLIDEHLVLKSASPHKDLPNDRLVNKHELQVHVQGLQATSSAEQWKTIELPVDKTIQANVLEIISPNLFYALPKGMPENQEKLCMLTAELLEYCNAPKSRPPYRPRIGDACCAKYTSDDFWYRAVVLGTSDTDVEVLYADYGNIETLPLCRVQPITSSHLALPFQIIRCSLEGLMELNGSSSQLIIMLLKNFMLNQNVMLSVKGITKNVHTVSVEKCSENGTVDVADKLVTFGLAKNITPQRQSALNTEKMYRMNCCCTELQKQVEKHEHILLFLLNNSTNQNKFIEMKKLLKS

T6: ZGPAT 120-268 zf-CCCH+TUDOR (domain begin residue: 120, domain end residue: 268), Q8N5A5
T6 chain: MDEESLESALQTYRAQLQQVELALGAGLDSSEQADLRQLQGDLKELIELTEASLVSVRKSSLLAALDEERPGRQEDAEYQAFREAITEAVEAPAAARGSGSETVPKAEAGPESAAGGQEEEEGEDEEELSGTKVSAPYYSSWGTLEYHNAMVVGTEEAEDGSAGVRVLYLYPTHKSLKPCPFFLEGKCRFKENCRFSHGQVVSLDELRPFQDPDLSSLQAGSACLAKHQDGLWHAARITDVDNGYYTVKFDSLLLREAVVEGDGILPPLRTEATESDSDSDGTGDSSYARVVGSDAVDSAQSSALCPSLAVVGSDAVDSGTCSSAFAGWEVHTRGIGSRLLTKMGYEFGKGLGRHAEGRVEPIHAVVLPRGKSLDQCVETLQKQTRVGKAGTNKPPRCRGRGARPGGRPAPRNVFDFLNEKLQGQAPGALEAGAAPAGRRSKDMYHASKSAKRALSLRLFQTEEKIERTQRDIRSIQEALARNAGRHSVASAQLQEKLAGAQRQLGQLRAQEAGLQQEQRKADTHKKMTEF

Sequence of SETD1A 2-220 RRM_1 (domain begin residue: 2, domain end residue: 220), O15047 (O15047 whole entry): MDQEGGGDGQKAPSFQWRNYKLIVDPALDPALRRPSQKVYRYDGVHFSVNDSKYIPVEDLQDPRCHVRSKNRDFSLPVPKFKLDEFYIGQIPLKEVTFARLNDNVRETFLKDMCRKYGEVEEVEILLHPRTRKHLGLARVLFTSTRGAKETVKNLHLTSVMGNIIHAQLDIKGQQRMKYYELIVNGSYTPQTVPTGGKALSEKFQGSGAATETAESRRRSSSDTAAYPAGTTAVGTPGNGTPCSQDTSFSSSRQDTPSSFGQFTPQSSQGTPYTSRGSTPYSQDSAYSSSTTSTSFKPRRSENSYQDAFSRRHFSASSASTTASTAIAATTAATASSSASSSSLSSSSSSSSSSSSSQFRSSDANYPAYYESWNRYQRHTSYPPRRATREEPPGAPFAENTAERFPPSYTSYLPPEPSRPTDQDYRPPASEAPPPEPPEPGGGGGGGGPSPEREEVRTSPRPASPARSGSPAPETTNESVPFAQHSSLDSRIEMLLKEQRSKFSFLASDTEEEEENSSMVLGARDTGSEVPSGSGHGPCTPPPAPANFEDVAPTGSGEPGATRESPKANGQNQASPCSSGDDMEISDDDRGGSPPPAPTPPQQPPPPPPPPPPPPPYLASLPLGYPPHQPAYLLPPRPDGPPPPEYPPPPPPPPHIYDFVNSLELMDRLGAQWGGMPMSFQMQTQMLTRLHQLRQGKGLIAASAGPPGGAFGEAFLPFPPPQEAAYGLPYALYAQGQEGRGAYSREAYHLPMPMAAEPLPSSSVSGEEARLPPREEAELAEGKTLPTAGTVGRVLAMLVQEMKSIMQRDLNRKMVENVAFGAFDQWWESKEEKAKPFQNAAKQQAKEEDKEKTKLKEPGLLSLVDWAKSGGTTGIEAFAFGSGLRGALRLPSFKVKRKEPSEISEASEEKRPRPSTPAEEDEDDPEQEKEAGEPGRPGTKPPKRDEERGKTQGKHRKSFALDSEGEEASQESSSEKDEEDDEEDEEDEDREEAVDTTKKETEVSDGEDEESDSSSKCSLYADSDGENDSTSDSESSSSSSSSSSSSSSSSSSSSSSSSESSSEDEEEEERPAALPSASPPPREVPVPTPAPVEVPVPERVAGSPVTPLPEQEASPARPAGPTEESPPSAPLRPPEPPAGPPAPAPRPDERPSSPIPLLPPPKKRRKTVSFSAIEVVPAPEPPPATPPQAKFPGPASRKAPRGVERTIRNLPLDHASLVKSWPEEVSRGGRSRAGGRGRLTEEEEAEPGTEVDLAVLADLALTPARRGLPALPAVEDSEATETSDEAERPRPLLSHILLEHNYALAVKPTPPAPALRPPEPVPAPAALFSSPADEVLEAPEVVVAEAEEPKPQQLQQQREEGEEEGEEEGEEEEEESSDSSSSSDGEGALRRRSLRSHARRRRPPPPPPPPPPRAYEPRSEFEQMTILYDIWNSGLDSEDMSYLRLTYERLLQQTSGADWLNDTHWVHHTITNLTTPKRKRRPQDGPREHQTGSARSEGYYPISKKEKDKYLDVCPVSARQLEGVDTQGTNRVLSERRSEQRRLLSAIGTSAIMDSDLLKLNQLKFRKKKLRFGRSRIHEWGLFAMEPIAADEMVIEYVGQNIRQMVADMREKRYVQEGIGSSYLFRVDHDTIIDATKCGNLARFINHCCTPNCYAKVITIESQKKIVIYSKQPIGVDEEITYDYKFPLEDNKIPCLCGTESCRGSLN
Sequence of RBBP8 722-897 SAE2 (domain begin residue: 722, domain end residue: 897), Q99708 (Q99708 whole entry): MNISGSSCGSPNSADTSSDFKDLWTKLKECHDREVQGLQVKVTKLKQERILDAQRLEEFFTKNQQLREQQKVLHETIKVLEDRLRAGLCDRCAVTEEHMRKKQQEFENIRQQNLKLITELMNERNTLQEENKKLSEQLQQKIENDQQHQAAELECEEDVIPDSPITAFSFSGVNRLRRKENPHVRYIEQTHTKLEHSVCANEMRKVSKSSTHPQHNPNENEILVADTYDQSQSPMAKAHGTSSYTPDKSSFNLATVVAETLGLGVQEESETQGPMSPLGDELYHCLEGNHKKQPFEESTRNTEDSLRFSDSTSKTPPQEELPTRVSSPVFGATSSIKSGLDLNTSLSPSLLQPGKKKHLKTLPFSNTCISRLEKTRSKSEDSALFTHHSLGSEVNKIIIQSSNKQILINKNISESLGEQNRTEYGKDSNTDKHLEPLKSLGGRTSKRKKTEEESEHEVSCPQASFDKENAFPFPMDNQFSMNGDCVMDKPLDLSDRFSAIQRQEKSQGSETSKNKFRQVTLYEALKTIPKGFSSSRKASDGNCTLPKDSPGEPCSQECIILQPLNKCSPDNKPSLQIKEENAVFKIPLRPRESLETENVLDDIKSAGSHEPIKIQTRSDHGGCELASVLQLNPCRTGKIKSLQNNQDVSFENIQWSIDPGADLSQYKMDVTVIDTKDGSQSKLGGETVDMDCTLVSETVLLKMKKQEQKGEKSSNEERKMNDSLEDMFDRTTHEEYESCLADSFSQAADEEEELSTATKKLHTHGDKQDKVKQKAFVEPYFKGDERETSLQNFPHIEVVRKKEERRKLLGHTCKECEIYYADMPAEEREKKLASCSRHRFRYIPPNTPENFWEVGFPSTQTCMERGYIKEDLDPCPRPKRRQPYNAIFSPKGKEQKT

The target of one assay is T1, ARID4A 568-634 Tudor-knot (domain begin …. Description: phage ELISA signal ratio (GST-PRM binding over GST background); higher = stronger binding of peptide-phage to the PRM. The method, then: (§1)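 Phage-displayed random hexadecapeptides (Cys-free, flanked by invariant Gly linkers, fused to the M13 P8 major coat protein) were selected over 5 rounds against GST-fused human PRM domains. Individual clones from rounds 4-5 were tested by phage ELISA, and positive clones binding the target but not GST were sequenced. Values are the ELISA signal ratio of target over background (GST); the background signal is given separately.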
Turning to DGWGWDHIEIEMPYEE, the “phage ELISA signal ratio” value amounted to 12.4.

Turning to WGWDEMLNDPEIMRIV, the “phage ELISA signal ratio” value was determined as 12.7.

The target in a further assay is T2, SND1 650-910 TUDOR+SNase (domain begin …. The description is as above. The method, then: as §1
With DGWGWDHIEIEMPYEE, the “phage ELISA signal ratio” value amounted to 8.36.

Take WGWDEMLNDPEIMRIV: the “phage ELISA signal ratio” value was found to be 8.1.

For another assay, the target named is T3, BTN1A1 285-479 SPRY (domain begin …. The assay is described as above. The procedure:
as §1
As for GGIDWQGVYMKHFEMT, the “phage ELISA signal ratio” value is 20.6.

The next assay has as its target KMT2C 1055-1137 PHD (domain begin residue: 1055, domain end residue: 1137). Described as above. The method, then:
as §1
Regarding WGWDEMLNDPEIMRIV, the “phage ELISA signal ratio” value came out at 8.35.

Another assay deals with T4, LBR 1-67 LBR_tudor (domain begin …. Described as above. The method, then: as §1
For the molecule WGWDEMLNDPEIMRIV, the “phage ELISA signal ratio” value came out at 7.63.

A further assay addresses PAF1 165-376 Paf1 (domain begin residue: 165, domain end residue: 376), Q8N7H5. Described as above. The method, then:
as §1
WGWDEMLNDPEIMRIV: the “phage ELISA signal ratio” value stood at 6.83.

Another assay has as its target RBBP8 722-897 SAE2 (domain begin residue: 722, domain end residue: 897), Q99708. The description is as above. The procedure: as §1
WGWDEMLNDPEIMRIV: the “phage ELISA signal ratio” value was determined as 6.44.

Another assay concerns the target SETD1A 2-220 RRM_1 (domain begin residue: 2, domain end residue: 220), O15047. Described as above. The procedure:
as §1
As for WGWDEMLNDPEIMRIV, the “phage ELISA signal ratio” value came out at 7.71.

A further assay has as its target T5, TDRD1 261-449 TUDOR (domain begin …. The description is as above. The method, then:
as §1
Turning to WGWDEMLNDPEIMRIV, the “phage ELISA signal ratio” value turned out to be 10.8.

Another assay addresses T6, ZGPAT 120-268 zf-CCCH+TUDOR (domain …. Described as above. The procedure: as §1
WGWDEMLNDPEIMRIV: the “phage ELISA signal ratio” value stood at 7.66.
